In PubChem BioAssay (NCI):
The panel holds about 83,000 compounds, 20% with a hit somewhere; the sample as a whole holds those more often.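 Results are percent growth after 48 hours of single-concentration exposure. 100 means growth as in untreated cells, lower positive values show inhibition; negative values down to -100 show cell death.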 Values without a mark were called inactive. Active and inactive are the calls of the source. Rule for the calls: active = growth percent below 10; inactive = the rest.

Legend:
Experiment in all cases: NCI-60 one-dose screen, 48 h (100 = growth as untreated, 0 = no growth, -100 = all killed)
Conditions in all cases: 10 µM unless noted
[1] = tested on: SK-MEL-2 melanoma
[2] = tested on: EKVX NSCLC
[3] = tested on: SN12C renal
[4] = tested on: UO-31 renal
[5] = tested on: TK-10 renal
[6] = tested on: ACHN renal
[7] = tested on: CAKI-1 renal
[8] = tested on: A498 renal
[9] = tested on: CCRF-CEM leukemia
[10] = tested on: MOLT-4 leukemia
[11] = tested on: SR leukemia
[12] = tested on: RPMI-8226 leukemia
[13] = tested on: OVCAR-8 ovarian
[14] = tested on: OVCAR-5 ovarian
[15] = tested on: OVCAR-4 ovarian
[16] = tested on: SK-OV-3 ovarian
[17] = tested on: IGROV1 ovarian
[18] = tested on: OVCAR-3 ovarian
[19] = tested on: HS 578T breast
[20] = tested on: NCI/ADR-RES ovarian

| SMILES | growth [1] | growth [2] | growth [3] | growth [4] | growth [5] | growth [6] | growth [7] | growth [8] | growth [9] | growth [10] | growth [11] | growth [12] | growth [13] | growth [14] | growth [15] | growth [16] | growth [17] | growth [18] | growth [19] | growth [20] |
| --- | --- | --- | --- | --- | --- | --- | --- | --- | --- | --- | --- | --- | --- | --- | --- | --- | --- | --- | --- | --- |
| COc1ccc(CNc2ccc3nc(CCC4CCCCC4)[nH]c3c2)cc1 | 87% | 79.1% | 68% | 33.9% | 86.4% | 93.4% | 72.2% | 53.2% | 69.2% | 52.9% | 46.8% | 40.2% | 73.6% | 83.4% | 40.1% | 82% | 61% | 75.4% | 79.7% | 70.3% |
| COc1cc2c(cc1OC)CC[N+](CCC[N+](C)(C)C)=C2 | 88.9% | 100% | 98% | 91.1% | 80.5% | 104% | 96.3% | 104% | 97.9% | 91.6% | 89.8% | 103% | 110% | 91.5% | 99% | 92.9% | 99.6% | 108% | 111% | 102% |
| C/C=C(/C)C(=O)O[C@@H]1CC(C)(C)CC2C34OC(=O)[C@@]21CC[C@@]3(C)[C@]1(C)CCC2C(C)(C)C(=O)CC[C@]2(C)C1C[C@@H]4O (stereo not given in full) | 80.3% | 50.1% | 83.7% | 67.8% | 73.2% | 85.9% | 59.6% | 69.3% | 36.3% | 24.2% | 28.5% | 26.2% | 68.6% | 95.3% | 67.1% | 87.8% | 72.6% | 73.7% | 78.3% | 77% |
| COc1ccc(C(c2cc(OC)c(OC)c(OC)c2)n2cncn2)cc1O (stereo not given) | 55.9% | 39.8% | 39.3% | 58% | 61.3% | 52.4% | 40.4% | 9.66% (active) | 9.34% (active) | 16.7% | 7.03% (active) | 20.7% | 13.4% | 73% | 72.1% | 20.3% | 49.2% | 1.74% (active) | 31.3% | 1.8% (active) |
| COc1ccc(C(=O)/C=C/c2ccc(Cl)cc2)cc1S(N)(=O)=O | 80.3% | 87.3% | 15.4% | 33.1% | 70% | 58.4% | 74.9% | 84.6% | -18.3% (active) | -5.39% (active) | -10.3% (active) | -31.7% (active) | 11.5% | 78.8% | 102% | 83.1% | 16.6% | 61.9% | 91.5% | 74.9% |
| COc1ccc(NC(=O)CSc2oc(-c3ccccc3)nc2S(=O)(=O)c2ccc(Cl)cc2)c(OC)c1 | 66.4% | 74.7% | 75.8% | 61.6% | 67.1% | 36.6% | 86.1% | 49.9% | 89.1% | 73% | 65.2% | 49.9% | 34.3% | 107% | 64.6% | 83.2% | 93.5% | 75.3% | 36.2% | 61.7% |
| C#Cc1cccc(Nc2ncnc3ccc(-c4cnc(Cl)c(NS(C)(=O)=O)c4)cc23)c1 | -73.6% (active) | -46.3% (active) | 3.41% (active) | -80.8% (active) | -72.8% (active) | 13.4% | -31.9% (active) | -76.8% (active) | 7.99% (active) | -11.7% (active) | -9.92% (active) | -31.8% (active) | 3.78% (active) | -15.5% (active) | 9.21% (active) | -25% (active) | -55.8% (active) | -72.5% (active) | -21.4% (active) | 7.96% (active) |
| COc1ccc(S(=O)(=O)NC2c3ccccc3CC2O)cc1OC (stereo not given) | 104% | 103% | 96.1% | 78.8% | 112% | 105% | 102% | 92.7% | 101% | 103% | 100% | 104% | 107% | 104% | 117% | 115% | 106% | 112% | 98.8% | 105% |
| Cn1cc(-c2ccc3occ(-c4cccc(-c5ccncc5)c4)c3n2)cn1 | -1.75% (active) | 30.7% | 13.1% | 11.3% | 9.56% (active) | 21.9% | 12% | -15.7% (active) | 10.9% | 13.2% | 3.95% (active) | 0.0083% (active) | 7.42% (active) | 55.4% | 36.5% | 31.8% | 15.7% | 18.4% | -10.7% (active) | 4.84% (active) |
| C#CCOc1ccc(C2=NN(C)C3N=C(Cl)c4ncn(C)c4N23)cc1OCC#C (stereo not given) | 105% | 102% | 97.6% | 74.6% | 99% | 89.6% | 103% | 85.4% | 87.4% | 82.9% | 91% | 92.4% | 93.1% | 82.6% | 102% | 101% | 102% | 118% | 99.9% | 88.4% |
| C#C[C@]1(O)CC[C@H]2[C@@H]3CC=C4c5sc(-c6cccc(C)c6)nc5CC[C@]4(C)[C@H]3CC[C@@]21C | 86.9% | 68% | 71.3% | 34.1% | 110% | 63.7% | 27.2% | 94.9% | 49.6% | 44.2% | 38.6% | -6.87% (active) | 89.9% | 73.8% | 81.2% | 88.9% | 68.8% | 89.2% | 40.8% | 80.9% |
| O=C(/C=C/c1ccc([N+](=O)[O-])cc1)c1cccc(Nc2nc(Nc3ccccc3)nc(Nc3ccccc3)n2)c1 | 37.5% | 65.1% | 89.1% | 38.9% | 66.3% | 80% | 72.5% | 70% | 46.2% | 46.4% | 55.8% | -60.2% (active) | 70.5% | 74.7% | 79.8% | 81% | 52% | 72.6% | 70.2% | 67.9% |
| C=C(C)Cn1c(SCC(=O)c2cccs2)nc2sc3c(c2c1=O)CCCC3 | 92.3% | 77.1% | 64.5% | 58.6% | 87.5% | 44.3% | 53.8% | 72.1% | 40% | 41.9% | 44% | 50.7% | 49% | 71.2% | 73.4% | 79.1% | 55.1% | 64.5% | 65.3% | 43.9% |
| CC(=O)c1ccc(Nc2nccc(-c3ccc(Cl)cc3)n2)cc1 | 98.1% | 99.2% | 100% | 93.1% | 85.5% | 92.3% | 92.6% | 7.16% (active) | 84.4% | 83.8% | 58.3% | 93.6% | 91.7% | 91.6% | 105% | 108% | 103% | 109% | 95% | 96.1% |
